{"source": "PubChem BioAssay AID624134", "about": "(Broad Institute, 2012)", "note": "Screen size: about 1,600 compounds; about 1,100 (69%) were called active. So high a share suggests a set chosen from earlier hits. Not all results are given here. Entries with a potency or affinity are not part of this list. Results filed as inconclusive are left out. Values without a mark were called inactive.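 Rule for the calls: active = signal drop with fitted half-maximal concentration no higher than twice the top valid tested concentration; inconclusive = flat curve with 30 to 70% signal loss, or poor fit; inactive = the rest, including signal rises and flat curves within 30%.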", "data": [{"test": "HepG2 cell cytotoxicity, dose response, cytotoxicity control for Shn3 inhibitor project, CellTiter-Glo, cherry-picked (AID 624134);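 note: 0% = median of neutral control wells and -100% = median of positive control wells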", "settings": "HepG2 viability, CellTiter-Glo ATP luminescence, 48 h; series mostly up to 35 µM; activity change, negative = cytotoxicity: at the top concentration", "values": [{"smiles": "COc1ccccc1-c1cc(C(F)(F)F)nc(S(=O)(=O)CCCC(=O)Nc2cccnc2Cl)n1", "activity change, negative = cytotoxicity": "10.7% [at 16 µM]"}, {"smiles": "CC(C)c1nnc(NC(=O)CCS(=O)(=O)c2nc(-c3cccs3)cc(C(F)(F)F)n2)s1", "activity change, negative = cytotoxicity": "-52.3%"}, {"smiles": "COC(=O)c1ccc(N2CCN(S(=O)(=O)c3ccc(C)cc3)CC2)c([N+](=O)[O-])c1", "activity change, negative = cytotoxicity": "-5.05%"}, {"smiles": "O=C1CC2(CCN(C(=O)c3ccccc3F)CC2)Oc2ccccc21", "activity change, negative = cytotoxicity": "-2.72%"}, {"smiles": "O=C(CSc1c2c(nc3ccc(Cl)cc13)CCCC2)NCc1ccco1", "activity change, negative = cytotoxicity": "-13.9%"}, {"smiles": "CSCCC(NC(=O)c1ccccc1)C(=O)OCC(=O)N(C)CCC#N", "note": "(stereo unspecified)", "activity change, negative = cytotoxicity": "-5.72%"}, {"smiles": "CC[C@@H](C(=O)[C@@H](C)[C@@H](O)[C@H](C)CCc1ccc(C)c(O)c1C(=O)O)[C@H]1O[C@](CC)([C@H]2CC[C@](O)(CC)[C@H](C)O2)C[C@@H]1C", "activity change, negative = cytotoxicity": "25.4%"}, {"smiles": "Cc1cc(C)n2nc(SCc3cccc(S(=O)(=O)N(C)C)c3)nc2n1", "activity change, negative = cytotoxicity": "-6.75%"}, {"smiles": "CC(C)NCC(O)COc1cccc2ccccc12", "note": "(stereo unspecified)", "activity change, negative = cytotoxicity": "-1.75%"}, {"smiles": "CCn1c(C)nc2cc(-c3nnc(-c4c(-c5ccccc5)noc4C)o3)ccc21", "activity change, negative = cytotoxicity": "-9.46%"}, {"smiles": "COc1ccc(N(C)C(=O)c2ccc3snnc3c2)cc1", "activity change, negative = cytotoxicity": "-7.24%"}, {"smiles": "COc1ccc(-c2ccc(Nc3ccc(S(=O)(=O)N4CCCC4)cc3)nn2)cc1OC", "activity change, negative = cytotoxicity": "-6.38%"}, {"smiles": "COC(=O)Oc1ccc(/C=C/C(=O)OC(C)C)cc1OC(=O)OC", "activity change, negative = cytotoxicity": "-16.1%"}, {"smiles": "Cc1ccc(C(=O)/C=C/c2ccc(-c3ccc(C)cc3)o2)cc1", "activity change, negative = cytotoxicity": "-19.4%"}, {"smiles": "CCc1c(C)nc2cc(-c3ccc(OC)c(OC)c3)nn2c1NCC1CC1", "activity change, negative = cytotoxicity": "-10.7%"}, {"smiles": "C=CS(=O)(=O)c1sc(Cl)c(N2CCOCC2)c1[N+](=O)[O-]", "activity change, negative = cytotoxicity": "-16.6%"}, {"smiles": "COc1ccc(-c2nsc3c(N4CCCCC4C)ncnc23)cc1", "note": "(stereo unspecified)", "activity change, negative = cytotoxicity": "-2.42%"}, {"smiles": "CC(Cc1cccs1)NC(=O)Nc1ccc(F)cc1", "note": "(stereo unspecified)", "activity change, negative = cytotoxicity": "-3.13%"}, {"smiles": "COc1ccc(CNC(=O)C(c2ccc(C)cc2)N(Cc2cccs2)C(=O)c2ccc3c(c2)OCCO3)cc1", "note": "(stereo unspecified)", "activity change, negative = cytotoxicity": "-11.3%"}, {"smiles": "COc1ccc(C(O)c2nc(-c3cccc(F)c3)cs2)cc1", "note": "(stereo unspecified)", "activity change, negative = cytotoxicity": "-10.4%"}, {"smiles": "O=C(C1=C[C@@H](C2CC2)C[C@@H](OCCCCO)O1)N1CCN(Cc2ccccc2)CC1", "activity change, negative = cytotoxicity": "-3.33%"}, {"smiles": "NC(=O)c1cc(N2C(=O)C=CC2=O)ccc1Cl", "activity change, negative = cytotoxicity": "-12.6%"}, {"smiles": "CC(C)C(NC(=O)c1ccc(Cl)cc1Cl)C(=O)N1CCN(S(=O)(=O)c2ccccc2)CC1", "note": "(stereo unspecified)", "activity change, negative = cytotoxicity": "-15.1%"}, {"smiles": "O=C(Cc1ccccc1)NCCS(=O)c1ccc(Cl)cc1", "note": "(stereo unspecified)", "activity change, negative = cytotoxicity": "0.411%"}, {"smiles": "Nc1nnc(SCC(=O)Nc2ccc(N3CCOCC3)cc2)s1", "activity change, negative = cytotoxicity": "14.7%"}, {"smiles": "CCCc1ccc(C(=O)NNc2cc(Cl)ccc2Cl)cc1", "activity change, negative = cytotoxicity": "-8.35%"}, {"smiles": "O=C(c1ccc(S(=O)(=O)c2ccc(F)cc2)c([N+](=O)[O-])c1)N1CCCCCC1", "activity change, negative = cytotoxicity": "-6.03%"}, {"smiles": "OCCNc1nc(Nc2ccc(Cl)cc2)nc(N2CCCC2)n1", "activity change, negative = cytotoxicity": "-5.38%"}, {"smiles": "CCCn1c(C)cc(C(=O)CN2C(=O)c3ccccc3S2(=O)=O)c1C", "activity change, negative = cytotoxicity": "0.847%"}, {"smiles": "O=C1S/C(=C\\c2ccc(N3CCOCC3)o2)C(=O)N1Cc1c(F)cccc1Cl", "activity change, negative = cytotoxicity": "-15.7%"}, {"smiles": "COc1c(C)cc(C(=O)C2CCCN(C(=O)c3cccc(-n4cccn4)c3)C2)cc1C", "note": "(stereo unspecified)", "activity change, negative = cytotoxicity": "-3.56%"}, {"smiles": "Cc1nc2scc(C)n2c(=O)c1S(=O)(=O)Nc1ccc(N2CCOCC2)c(Cl)c1", "activity change, negative = cytotoxicity": "-6.26%"}, {"smiles": "O=C(CSc1nc2ncc(Cl)cc2[nH]1)N1CCOCC1", "activity change, negative = cytotoxicity": "-4.52%"}, {"smiles": "CC(C)(C)C(=O)Nc1ccc(NC(=O)c2ccco2)nc1", "activity change, negative = cytotoxicity": "-10.1%"}, {"smiles": "COc1ccc(S(=O)(=O)NCCC(=O)OCC(=O)NC2CC2)cc1", "activity change, negative = cytotoxicity": "-16.9%"}, {"smiles": "O=C(CSc1nnc(Nc2ccccc2)s1)NC1CCS(=O)(=O)C1", "note": "(stereo unspecified)", "activity change, negative = cytotoxicity": "-8.91%"}, {"smiles": "Cc1ccc(S(=O)(=O)N2CCCCC2)cc1NS(=O)(=O)c1ccccc1F", "activity change, negative = cytotoxicity": "-9.02%"}, {"smiles": "COc1cccc(C2CC(c3ccc(C)cc3)=NN2C(=O)c2ccccc2F)c1OC", "note": "(stereo unspecified)", "activity change, negative = cytotoxicity": "-7.78%"}, {"smiles": "Cc1cc(C(=O)Cn2cnc3cc(F)ccc3c2=O)c(C)n1C1CC1", "activity change, negative = cytotoxicity": "-1.41%"}, {"smiles": "CCCc1nc([N+](=O)[O-])c(S(=O)(=O)c2ccccc2)n1CC(C)C", "activity change, negative = cytotoxicity": "-25.5%"}, {"smiles": "Cc1ccc(C(=O)Nc2ccc3c(c2)C(=O)N(CC2CCCO2)C3=O)cc1", "note": "(stereo unspecified)", "activity change, negative = cytotoxicity": "-10.1%"}, {"smiles": "COc1ccc([C@@]23Oc4cc(OC)cc(OC)c4[C@]2(O)[C@H](O)[C@H](C(=O)N(C)C)[C@H]3c2ccccc2)cc1", "activity change, negative = cytotoxicity": "-8.25%"}, {"smiles": "CCN(CC)C(=O)C1CCCN(c2ccc([N+](=O)[O-])cc2[N+](=O)[O-])C1", "note": "(stereo unspecified)", "activity change, negative = cytotoxicity": "-12.1%"}, {"smiles": "CCCCN1CC(COCc2ccccc2)Oc2cccc(Oc3ccc(C(C)C)cc3)c2S1(=O)=O", "note": "(stereo unspecified)", "activity change, negative = cytotoxicity": "-4.99%"}, {"smiles": "COc1cccc(-c2nc(NC3CCCC3)c3ccccc3n2)c1O", "activity change, negative = cytotoxicity": "-14.4%"}, {"smiles": "O=C(N[C@@H]1C/C=C\\C[C@@H](CC(=O)N(CCO)Cc2ccccc2)C(=O)NC[C@H](c2ccccc2)OC1=O)OCC1c2ccccc2-c2ccccc21", "activity change, negative = cytotoxicity": "2.33%"}, {"smiles": "Cc1ccc(-c2nc3cccnc3o2)cc1NC(=O)COc1ccc(C(C)(C)C)cc1", "activity change, negative = cytotoxicity": "-27.5%"}, {"smiles": "CC(C)CCC(C(=O)O)C(C)CC(=O)NNC(=O)c1ccco1", "note": "(stereo unspecified)", "activity change, negative = cytotoxicity": "-2.17%"}, {"smiles": "CC(C)(C)N(Cc1ccccc1)C(=O)COC(=O)CCc1c[nH]c2ccccc12", "activity change, negative = cytotoxicity": "-8.24%"}, {"smiles": "CCCCCCN1C[C@H](n2cc(-c3ccc(F)cc3)nn2)[C@@H](O)C[C@@H]1c1ccc(Cl)cc1", "activity change, negative = cytotoxicity": "-62.3%"}, {"smiles": "CC(=O)N1c2ccc(S(=O)(=O)N3CCC(C(=O)N4CCN(c5cc(Cl)ccc5C)CC4)CC3)cc2CC1C", "note": "(stereo unspecified)", "activity change, negative = cytotoxicity": "1.7%"}, {"smiles": "CCN(c1ccccc1)S(=O)(=O)c1ccc(Cl)c(NC(=O)CN(C)Cc2cccc(F)c2)c1", "activity change, negative = cytotoxicity": "-10.9%"}, {"smiles": "Cc1cccc(C)c1NC(=O)CN(C)C(=O)c1cc(S(=O)(=O)N(C)C)ccc1N1CCCC1", "activity change, negative = cytotoxicity": "5.64%"}, {"smiles": "Oc1c(C(c2cccs2)N2CCC3(CC2)OCCO3)sc2ncnn12", "note": "(stereo unspecified)", "activity change, negative = cytotoxicity": "-1.02%"}, {"smiles": "CCOC(=O)/C(=C\\c1ccc([N+](=O)[O-])cc1)C(=O)c1cc(C(C)=O)c(Nc2ccccc2)s1", "activity change, negative = cytotoxicity": "-7.79%"}, {"smiles": "CCOC(=O)c1[nH]c(C)c(/C(O)=C2\\C(=O)C(=O)N(CCCN3CCOCC3)C2c2cccs2)c1C", "note": "(stereo unspecified)", "activity change, negative = cytotoxicity": "0.789%"}, {"smiles": "CN1C(=O)c2cccc(NCCCCCCN3C(=O)c4ccccc4C3=O)c2C1=O", "activity change, negative = cytotoxicity": "-5.25%"}, {"smiles": "Cc1ccc(C)c(N2CCN(S(=O)(=O)c3ccc4[nH]c(=O)ccc4c3)CC2)c1", "activity change, negative = cytotoxicity": "3.47%"}, {"smiles": "Nc1cc(=O)[nH]c(SCC(=O)Nc2cccc([N+](=O)[O-])c2)n1", "activity change, negative = cytotoxicity": "-5.8%"}, {"smiles": "CC1Cc2ccccc2N1Cc1cccc(S(=O)(=O)N(C)C)c1", "note": "(stereo unspecified)", "activity change, negative = cytotoxicity": "-3.11%"}, {"smiles": "Cc1cccc(-c2noc(CN(C(=O)C(c3ccccc3)c3ccccc3)C(C)C)n2)c1", "activity change, negative = cytotoxicity": "-14.7%"}]}]}
